Compounds without any hit were thinned out: in the full panel of roughly 83,000, 20% have a hit.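 The endpoint reported here, percent growth, reads 100 for growth as untreated, 0 for no net growth and -100 for all cells dead.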 A number with no mark means an inactive call. Calls of active or inactive are those of the source. Rule for the calls: active = growth percent below 10; inactive = the rest.
These compounds were tested on HL-60(TB) leukemia (assay: NCI-60 one-dose screen, 48 h (100 = growth as untreated, 0 = no growth, -100 = all killed)). Details: 10 µM unless noted.

SMILES	growth
CC(C)c1ccc(NC(=O)Nc2ccc(NC(=O)c3ccccc3N)cc2)cc1	50.1%
COc1cnc2c(c1)C(=O)c1c-2n(CCCN2CCN(CCO)CC2)c(=O)c2cc([N+](=O)[O-])ccc12	12.7%
O=c1[nH]c(NCc2ccccc2)nc2nc(Nc3ccc(NC(=S)Nc4ccccc4)cc3)nc(-c3ccc(O)cc3O)c12	98.4%
CCCCOCCOCCOCc1cc2c(cc1Br)OCO2	108%
COc1ccc(/C=C/c2cccc[n+]2C)cc1	105%
CCCn1c(=S)sc2c(Cl)nc(C)nc21	130%
CC1(C)c2[nH]c3ccccc3c2C[C@]2(C)[C@H]3C(=O)C=C4[C@@H]5C[C@@](C)(C(N)=O)CC[C@]5(C)CC[C@@]4(C)[C@]3(C)CC[C@@H]12	59.9%
O=C(C(=O)c1ccc2c(c1)OCO2)c1ccc2c(c1)OCO2	62.3%
O=c1ccn(Cc2cn(-c3c4ccccc4nc4ccccc34)nn2)c(=O)[nH]1	75.7%
COc1ccncc1S(=O)(=O)NC(=O)Nc1ccc(Cl)c(Cl)c1	84.8%
[2H]C([2H])([2H])Oc1ccc(/C=C/C(=O)/C=C(O)/C=C/c2ccc(OC([2H])([2H])[2H])c(OC([2H])([2H])[2H])c2)cc1OC([2H])([2H])[2H]	54.5%
CN(C)CCN(C)CC(C)(C)C(=O)/C=C/c1ccc(Cl)c(Cl)c1	-41.9% [100 µM] (active)
O=C(Nc1ccc(N2CCCCC2)c(Cl)c1)c1ccc(Br)o1	46.3%
CN1CCC2(CC1)N=C(SCC(=O)Nc1cnc3ccccc3c1)C(c1ccc(Br)cc1)=N2	-40.7% (active)
O=S(=O)(N=C1C(Cl)=C(Cl)C(=NS(=O)(=O)c2ccccc2)C(Cl)=C1Cl)c1ccccc1	48.5%
O=c1c2c(=NCCN3CCCC3)cc3c(=O)n(CCCN4CCOCC4)c(=O)c4ccc(c(O)n1CCCN1CCOCC1)c2c4-3	-34.7% (active)
COc1cc(C2CC(c3ccc(Nc4ccnc5cc(Cl)ccc45)cc3)=NN2c2ccc(Cl)cc2)cc(OC)c1OC (stereo not given)	40.3%
COc1cccc(-c2nc3sccn3c2-c2ccnc(NCCCNS(=O)(=O)c3ccc(F)cc3)c2)c1	-13.5% (active)
FC(F)(F)c1cc(-c2nnc3n2N=C(N2CCCC2)CS3)cc(C(F)(F)F)c1	113%
N#Cc1c(-c2ccccc2)cc(-c2ccc(Nc3nc(Nc4ccc(F)cc4)nc(Nc4ccc(F)cc4)n3)cc2)nc1N	14.2%

SMILES	growth
COc1ccc(C/C(C)=C(/c2ccc(OCCCN(C)C)cc2)c2ccc(OC(C)=O)cc2)cc1	70.8%
CC(C)N=C1CCCC1C(=S)SSC(=S)C1CCCC1=NC(C)C (stereo not given)	75.8%
CNc1cccc2c1C(=O)c1cccc(N)c1C2=O	34.4%
NC(N)=N/N=C(/c1ccccc1)c1ccc(N)cc1	98.1%
Nc1ccc(C(=O)c2ccc(N)c(Br)c2)cc1Br	-16.5% (active)
COc1ccc(S(=O)(=O)Nc2c(/C=C\c3cc(OC)c(OC)c(OC)c3)ccc(OC)c2O)cc1	-42.3% (active)
COC1=C(C)C(=O)N2[C@@H]1[C@H](c1ccccc1)OC21C=CC(=O)C=C1	-11.2% (active)
Clc1ccc(-c2cnc3c(-c4ccnc(N5CCNCC5)c4)cnn3c2)cc1	-33.7% (active)
O=C(Nc1ccc(Oc2cccc(Cl)c2)c(Cl)c1)c1cccnn1	89.5%
CC(=O)c1ccc(NC(=O)CSc2nnc(-c3cc(-c4ccc(C)cc4)nc4ccccc34)o2)cc1	80.6%
COc1cc(C(=O)c2cnc(-c3cccc4[nH]ccc34)[nH]2)cc(OC)c1OC	-28.6% (active)
O=[N+]([O-])c1ccc([I+]c2ccccc2)cc1	21.5%
CCCCC(O)c1ccccc1 (stereo not given)	99.2%
Cc1nn(-c2ccc(Cl)cc2)c(=O)n1CCOc1ccccc1Cl	106%
COc1cc(/C=C/C(=O)c2c(C)n([O-])c3cc(C)c(C)cc3[n+]2=O)cc(OC)c1OC	32.9%
Cn1cc(-c2nc3c(F)cc4[nH]ncc4c3c3c2CCCC3)c(C(F)(F)F)n1	-11.2% (active)
CCCCc1oc2ccccc2c1C(=O)c1cc(I)c(OCCN(CC)CC)c(I)c1	-62.9% (active)
Clc1cccc(Cl)c1Cn1c(-c2cncs2)nc2ccccc21	56.6%
Nn1c(SCC(=O)Nc2cc(Cl)c(Cl)cc2Cl)nnc1-c1cc(F)c(Cl)cc1Cl	92%
Nc1nc(Nc2ccc([N+](=O)[O-])cc2O)nc(C(Cl)(Cl)Cl)n1	6.38% (active)

— PubChem BioAssay (NCI)
